Reference: the supplement of paper PMC8728848
Shown is part of a subset that was picked to be rich in the strongest signals.

Key:
Test in all cases: glycan array binding signal (z-score within array); higher = stronger binding
Conditions in all cases: glycan notation: IUPAC condensed, linker removed
[1] = biological target: GlcNAc(b1-2)[GlcNAc(b1-6)]Man(a1-6)[GlcNAc(b1-2)Man(a1-3)]Man(b1-4)GlcNAc(b1-4)GlcNAc
Method in brief: (§1)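 Negative Z-scores can be read as non-binding. The Z-score is calculated within each array and then averaged across arrays of one protein sequence at different concentrations or buffers and across linkers. Arrays, 3228 in all, were curated from the Consortium for Functional Glycomics database and kept only where the protein sequence was available.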

GlcNAc(b1-3)Gal(b1-4)Glc = biological target: GlcNAc(b1-3)Gal(b1-4)Glc
Method in brief: as §1

[2] = biological target: GlcNAc(b1-3)Gal(b1-4)GlcNAc(b1-3)Gal(b1-4)GlcNAc(b1-2)[GlcNAc(b1-3)Gal(b1-4)GlcNAc(b1-3)Gal(b1-4)GlcNAc(b1-6)]Man(a1-6)[GlcNAc(b1-3)Gal(b1-4)GlcNAc(b1-3)Gal(b1-4)GlcNAc(b1-2)Man(a1-3)]Man(b1-4)GlcNAc(b1-4)[Fuc(a1-6)]GlcNAc
Method in brief: as §1

[3] = biological target: GlcNAc(b1-3)Gal(b1-4)GlcNAc(b1-3)Gal(b1-4)GlcNAc(b1-3)Gal(b1-4)GlcNAc(b1-2)Man(a1-3)[GlcNAc(b1-3)Gal(b1-4)GlcNAc(b1-3)Gal(b1-4)GlcNAc(b1-3)Gal(b1-4)GlcNAc(b1-2)Man(a1-6)]Man(b1-4)GlcNAc(b1-4)GlcNAc
Method in brief: as §1

[4] = biological target: GlcNAc(b1-3)Gal(b1-4)GlcNAc(b1-3)Gal(b1-4)GlcNAc(b1-3)Gal(b1-4)GlcNAc(b1-2)[GlcNAc(b1-3)Gal(b1-4)GlcNAc(b1-3)Gal(b1-4)GlcNAc(b1-3)Gal(b1-4)GlcNAc(b1-6)]Man(a1-6)[GlcNAc(b1-3)Gal(b1-4)GlcNAc(b1-3)Gal(b1-4)GlcNAc(b1-3)Gal(b1-4)GlcNAc(b1-2)Man(a1-3)]Man(b1-4)GlcNAc(b1-4)[Fuc(a1-6)]GlcNAc
Method in brief: as §1

[5] = biological target: GlcNAc(b1-3)Gal(b1-4)GlcNAc(b1-3)Gal(b1-4)GlcNAc(b1-3)Gal(b1-4)GlcNAc(b1-3)Gal(b1-4)GlcNAc(b1-2)Man(a1-3)[GlcNAc(b1-3)Gal(b1-4)GlcNAc(b1-3)Gal(b1-4)GlcNAc(b1-3)Gal(b1-4)GlcNAc(b1-3)Gal(b1-4)GlcNAc(b1-2)Man(a1-6)]Man(b1-4)GlcNAc(b1-4)[Fuc(a1-6)]GlcNAc
Method in brief: as §1

[6] = biological target: GlcNAc(b1-3)Gal(b1-4)GlcNAc(b1-3)Gal(b1-4)GlcNAc(b1-3)Gal(b1-4)GlcNAc(b1-3)Gal(b1-4)GlcNAc(b1-2)[GlcNAc(b1-3)Gal(b1-4)GlcNAc(b1-3)Gal(b1-4)GlcNAc(b1-3)Gal(b1-4)GlcNAc(b1-3)Gal(b1-4)GlcNAc(b1-6)]Man(a1-6)[GlcNAc(b1-3)Gal(b1-4)GlcNAc(b1-3)Gal(b1-4)GlcNAc(b1-3)Gal(b1-4)GlcNAc(b1-3)Gal(b1-4)GlcNAc(b1-2)Man(a1-3)]Man(b1-4)GlcNAc(b1-4)[Fuc(a1-6)]GlcNAc
Method in brief: as §1

[7] = biological target: GlcNAc(b1-3)[GlcNAc(b1-4)][GlcNAc(b1-6)]GlcNAc
Method in brief: as §1

[8] = biological target: GlcNAc(b1-4)GlcNAc(b1-4)GlcNAc(b1-4)GlcNAc(b1-4)GlcNAc
Method in brief: as §1

GlcNAc(b1-6)GalNAc = biological target: GlcNAc(b1-6)GalNAc
Method in brief: as §1

[9] = biological target: Kdn(a2-3)Gal(b1-4)[Fuc(a1-3)]GlcNAc
Method in brief: as §1

[10] = biological target: Man(a1-2)Man(a1-3)[Man(a1-2)Man(a1-6)]Man(a1-6)[Man(a1-2)Man(a1-2)Man(a1-3)]Man(b1-4)GlcNAc(b1-4)GlcNAc
Method in brief: as §1

Man(b1-4)GlcNAc = biological target: Man(b1-4)GlcNAc
Method in brief: as §1

[11] = biological target: Neu5Ac(a2-3)Gal(b1-3)GlcNAc(b1-2)[Neu5Ac(a2-3)Gal(b1-3)GlcNAc(b1-4)]Man(a1-6)[Neu5Ac(a2-3)Gal(b1-3)GlcNAc(b1-2)Man(a1-3)]Man(b1-4)GlcNAc(b1-4)GlcNAc
Method in brief: as §1

[12] = biological target: Neu5Ac(a2-3)Gal(b1-3)GlcNAc(b1-3)GalNAc
Method in brief: as §1

[13] = biological target: Neu5Ac(a2-3)Gal(b1-3)GlcNAc6S
Method in brief: as §1

[14] = biological target: Neu5Ac(a2-3)Gal(b1-3)[Fuc(a1-4)]GlcNAc(b1-3)Gal(b1-4)[Fuc(a1-3)]GlcNAc
Method in brief: as §1

[15] = biological target: Neu5Ac(a2-3)Gal(b1-3)[Neu5Ac(a2-6)]GlcNAc(b1-3)[Fuc(a1-3)[Gal(b1-4)]GlcNAc(b1-6)]Gal(b1-4)Glc
Method in brief: as §1

[16] = biological target: Neu5Ac(a2-3)Gal(b1-3)]Neu5Ac(a2-3)Gal(b1-4)]GlcNAc
Method in brief: as §1

[17] = biological target: Neu5Ac(a2-3)Gal(b1-4)GlcNAc(b1-2)[Neu5Ac(a2-3)Gal(b1-4)GlcNAc(b1-4)]Man(a1-3)[GlcNAc(b1-4)][Neu5Ac(a2-3)Gal(b1-4)GlcNAc(b1-2)[Neu5Ac(a2-3)Gal(b1-4)GlcNAc(b1-6)]Man(a1-6)]Man(b1-4)GlcNAc(b1-4)GlcNAc
Method in brief: as §1

[18] = biological target: Neu5Ac(a2-3)Gal(b1-4)GlcNAc(b1-3)Gal(b1-4)[Fuc(a1-3)]GlcNAc
Method in brief: as §1

[19] = biological target: Neu5Ac(a2-3)Gal(b1-4)GlcNAc(b1-3)GalNAc
Method in brief: as §1

[20] = biological target: Neu5Ac(a2-3)GalNAc(b1-4)GlcNAc
Method in brief: as §1

[21] = biological target: Neu5Ac(a2-8)Neu5Ac(a2-3)Gal(b1-3)GalNAc(b1-4)[Neu5Ac(a2-3)]Gal(b1-4)Glc
Method in brief: as §1

[22] = biological target: Neu5Ac(a2-8)Neu5Gc(a2-3)Gal(b1-4)GlcNAc
Method in brief: as §1

Neu5Gc(a2-3)Gal(b1-4)Glc = biological target: Neu5Gc(a2-3)Gal(b1-4)Glc
Method in brief: as §1

B1: AFCNVH (Aspergillus fumigatus) (protein)
chain: MSLRGFHTTCDTIVLKDKHILSSRCKRPDGTYSFSEIDLNDCLGNNNGKFVWGGESFVDSASQVNLALEGGEGRPMLHAQLNDWHGSVQSASVNLGECIQNEAGGLEYMHC
With B1 the “glycan array binding signal (z-score)” value [1] was -0.203, the “glycan array binding signal (z-score)” value (GlcNAc(b1-3)Gal(b1-4)Glc) was -0.196 and the “glycan array binding signal (z-score)” value [2] was 3.73. For the same binder, the “glycan array binding signal (z-score)” value [3] was 4.24, the “glycan array binding signal (z-score)” value [4] was 3.78 and the “glycan array binding signal (z-score)” value [5] was 1.62. The “glycan array binding signal (z-score)” value [6] was 4.73, the “glycan array binding signal (z-score)” value [7] was -0.338 and the “glycan array binding signal (z-score)” value [8] was 3.83. For the same binder, the “glycan array binding signal (z-score)” value (GlcNAc(b1-6)GalNAc) was 1.1, the “glycan array binding signal (z-score)” value [9] was -0.455 and the “glycan array binding signal (z-score)” value [10] was -0.336. The “glycan array binding signal (z-score)” value (Man(b1-4)GlcNAc) was -0.3, the “glycan array binding signal (z-score)” value [11] was -0.439 and the “glycan array binding signal (z-score)” value [12] was -0.385. The “glycan array binding signal (z-score)” value [13] was -0.204, the “glycan array binding signal (z-score)” value [14] was -0.305 and the “glycan array binding signal (z-score)” value [15] was -0.416. For the same binder, the “glycan array binding signal (z-score)” value [16] was -0.242, the “glycan array binding signal (z-score)” value [17] was -0.351 and the “glycan array binding signal (z-score)” value [18] was -0.398. For the same binder, the “glycan array binding signal (z-score)” value [19] was -0.339, the “glycan array binding signal (z-score)” value [20] was -0.24 and the “glycan array binding signal (z-score)” value [21] was -0.287. The “glycan array binding signal (z-score)” value [22] was -0.48 and the “glycan array binding signal (z-score)” value (Neu5Gc(a2-3)Gal(b1-4)Glc) was -0.447.
